# Data reported in the supplement of paper PMC7695840.
# Structures can show the parent of a compound that is named as a salt.
# Test system: Staphylococcus aureus MW2 (mecA+)
# Assay: normalized DsRed fluorescence (growth of mecA+ strain) (fraction of control range); higher = more growth of mecA+ strain
# Details: compound concentration: 150 uM; cefoxitin: subinhibitory; fluorescent label: DsRed
# Outline: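 A 1:1 mix of pre-induced S. aureus MW2 cells, DsRed-labeled with the gene and GFP-labeled without it, was grown in LB with a daily-set subinhibitory antibiotic dose on 150 μM compound (1.5% DMSO) in 1536-well plates, single replicate. Growth lasted 20 h at 37 °C, 90% humidity, without shaking, and DsRed (540/590) and GFP (485/520) were then read. Channels were scaled per plate to single-strain control medians, and plates with high untreated ratios and rows with DsRed/GFP >10 were removed.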
row,SMILES,normalized DsRed fluorescence
1,COc1ccc([C@@H]2Sc3ccccc3N(CCN(C)C)C(=O)[C@@H]2OC(C)=O)cc1,0.612
2,CCN(CC)CCNC(=O)c1cc(S(C)(=O)=O)ccc1OC,0.945
3,Cc1cc(NS(=O)(=O)c2ccc(N)cc2)no1,0.744
4,CN[C@@H]1[C@@H](O)[C@@H](O[C@@H]2[C@@H](O)[C@H](O[C@H]3OC(CN)=CC[C@H]3N)[C@@H](N)C[C@H]2N)OC[C@]1(C)O,0.916
5,Cc1cc(CC(=O)O)n(C)c1C(=O)c1ccc(Cl)cc1,0.63
6,CC1(C)O[C@@H]2C[C@H]3[C@@H]4CCC5=CC(=O)C=C[C@]5(C)[C@@]4(F)[C@@H](O)C[C@]3(C)[C@]2(C(=O)CO)O1,0.613
7,NCCCC[C@H](N[C@@H](CCc1ccccc1)C(=O)O)C(=O)N1CCC[C@H]1C(=O)O,0.642
8,CCCNC(C)C(=O)Nc1ccccc1C (centres undefined),0.919
9,COc1cc(N)c(Cl)cc1C(=O)NC1CCN(CCCOc2ccc(F)cc2)CC1OC (centres undefined),0.643
10,C=CC(N)CCC(=O)O (centres undefined),0.716
11,COc1ccc(CN(CCN(C)C)c2ncccn2)cc1,0.813
12,CC1(C)O[C@@H]2C[C@H]3[C@@H]4C[C@H](F)C5=CC(=O)C=C[C@]5(C)[C@@]4(F)[C@@H](O)C[C@]3(C)[C@]2(C(=O)CO)O1,0.706
13,CC1(C)S[C@@H]2[C@H](NC(=O)[C@H](C(=O)O)c3ccsc3)C(=O)N2[C@H]1C(=O)O,0.864
14,CC[C@@H]([C@H](C)O)n1ncn(-c2ccc(N3CCN(c4ccc(OC[C@@H]5CO[C@@](Cn6cncn6)(c6ccc(F)cc6F)C5)cc4)CC3)cc2)c1=O [Posaconazole],0.572
15,CN(C)CC(c1ccc(O)cc1)C1(O)CCCCC1 (centres undefined),1.1
16,CCCCOc1ccc(CC(=O)NO)cc1 [Bufexamac],0.828
17,C[N+](C)(C)CCO.[Cl-],0.615
18,CNC(=C[N+](=O)[O-])NCCSCc1ccc(CN(C)C)o1,0.742
19,OCc1cccnc1,0.471
20,Nc1ccn([C@@H]2CS[C@H](CO)O2)c(=O)n1,0.767

row,SMILES,normalized DsRed fluorescence
1,CCOc1cc([C@@H](CS(C)(=O)=O)N2C(=O)c3cccc(NC(C)=O)c3C2=O)ccc1OC,0.579
2,COc1ccc(CCN(C)CCCC(C#N)(c2ccc(OC)c(OC)c2)C(C)C)cc1OC (centres undefined),0.717
3,CC(=O)CC(c1ccccc1)c1c(O)c2ccccc2oc1=O (centres undefined),0.285
4,COc1ccccc1OCC(O)CO (centres undefined),0.991
5,COc1ccc2c(c1OC)C(=O)O[C@@H]2[C@H]1c2c(cc3c(c2OC)OCO3)CCN1C,0.698
6,C[C@](N)(Cc1ccc(O)c(O)c1)C(=O)O,0.703
7,CC(COc1ccccc1)N(CCCl)Cc1ccccc1 (centres undefined),0.449
8,CCOC(=O)OC(C)OC(=O)[C@@H]1N2C(=O)[C@@H](NC(=O)[C@H](N)c3ccccc3)[C@H]2SC1(C)C (some centres undefined),0.591
9,CN[C@@H]1[C@H](O)[C@H](NC)[C@H]2O[C@@]3(O)C(=O)C[C@@H](C)O[C@H]3O[C@@H]2[C@H]1O,0.555
10,CCCCCCc1ccc(O)cc1O,1.59
11,CN(C)CCc1c[nH]c2ccc(C[C@H]3COC(=O)N3)cc12,0.962
12,CCC1NC(=O)c2cc(S(N)(=O)=O)c(Cl)cc2N1 (centres undefined),0.513
13,Cn1nnc2c(C(N)=O)ncn2c1=O [Temozolomide],1.11
14,CCOc1ccc(Cc2cc([C@@H]3O[C@H](CO)[C@@H](O)[C@H](O)[C@H]3O)ccc2Cl)cc1 [Dapagliflozin],0.557
15,O=C(CCCCCCC(=O)Nc1ccccc1)NO [Vorinostat (SAHA)],0.944
16,CN(C)CC/C=C1/c2ccccc2COc2ccc(CC(=O)O)cc21 [Olopatadine hydrochloride (Opatanol)],0.587
17,CC(C)(Oc1ccc(CCNC(=O)c2ccc(Cl)cc2)cc1)C(=O)O,0.804
18,Cc1nnc(NS(=O)(=O)c2ccc(N)cc2)s1,1.88
19,C[C@H](CS)C(=O)N1CCC[C@H]1C(=O)O,0.842
